About 83,000 compounds went through this panel and 20% of them were active in at least one assay; those are over-represented in the sample as a whole.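 Activity criterion: percent growth below 10, measured after cells in 96-well plates were exposed to a single compound concentration for 48 hours.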 A number with no mark means an inactive call. Active and inactive are the calls of the source.
tested on: MOLT-4 leukemia; test: NCI-60 one-dose screen, 48 h (100 = growth as untreated, 0 = no growth, -100 = all killed); details: 10 µM unless noted

Row | Structure (SMILES) | growth
1 | COc1ccc2c(CCCCC(c3ccccc3)c3ccccc3)c3[n+](cc2c1OC)CCc1cc2c(cc1-3)OCO2 | -20.7% (active)
2 | CCN1CCN(c2cc(C)nc(N(CCCNc3ccnc4cc(Cl)ccc34)Cc3ccc4c(c3)OCO4)n2)CC1 | -15.9% (active)
3 | O=C(Nc1ccc(C(=O)Nc2ccc(C3=NCCCN3)cc2)cc1)Nc1ccc(C2=NCCCN2)cc1 | 81.5%
4 | CCOC(=O)C1=C(C)N=C2Sc3cc(OC(F)(F)F)ccc3N2[C@H]1c1ccccn1 | 29.5%
5 | Nc1c2c(c(O)c3c1=C(CO)C=N3)=NCCS2 | -24.7% (active)
6 | C[C@@H](C[C@H](CCO)c1cc(C(F)(F)F)cc(C(F)(F)F)c1)c1ccc2ccccc2c1 | 71%
7 | CN(N)c1nc2sc3c(c2c(=O)[nH]1)CCCC3 | 97.5%
8 | Cc1cc(N(CCNc2ccnc3cc(Cl)ccc23)Cc2ccc3c(c2)OCO3)nc(N2CCN(C)CC2)n1 | 0.0794% (active)
9 | C[N+](C)(CCOC(c1ccccc1)c1ccccc1)CC(=O)OCc1ccccc1 | 116%
10 | CC1(/C=N/NC(N)=S)NC(=O)NC1=O (centres undefined) | 82%
11 | [2H]C1([2H])[C@H](C)O[C@H](C)C([2H])([2H])N1c1ccc(NC(=O)c2cccc(-c3ccc(OC(F)(F)F)cc3)c2C)cn1 | 39.9%
12 | N#Cc1cc2[nH]c3ccc(OC(F)(F)F)cc3c2oc1=O | 84.5%
13 | COc1ccc2c(c1OC)C(=O)O[C@@H]2[C@H]1c2c(c(C#CC#Cc3ccc(F)c(F)c3)c3c(c2OC)OCO3)CCN1C | 89%
14 | CCC1(/C=N/NC(N)=S)NC(=O)NC1=O (centres undefined) | 90%
15 | CC(C)C1CCC(C)C(C2(C#N)C(N)=NC(N)=C2C#N)C1=O (centres undefined) | 96.1%
16 | NC(=O)c1n[nH]n2c1nc(=O)c1c3c(sc12)CCCC3 | 100%
17 | CCOC(=O)C1=C(C)NC(=O)NC1c1cc(=O)oc2ccc(C)cc12 (centres undefined) | 99.1%
18 | C=CC(=O)N(C)[C@H]1C[C@H]2OC(C)(C1OC)n1c3ccccc3c3c4c(c5c6ccccc6n2c5c31)C(=O)NC4 (some centres undefined) | -40.1% (active)
19 | Cc1cc2c(-c3nc4ccccn4c3Nc3cccc4ccccc34)c(O)c(O)cc2c(O)c1-c1c(C)cc2c(-c3nc4ccccn4c3Nc3cccc4ccccc34)c(O)c(O)cc2c1O | 31.2%
20 | N#CC1(C#N)C(c2cccs2)NC(c2cccs2)C1(C#N)C#N (centres undefined) | 95.3%

Row | Structure (SMILES) | growth
21 | CC1CCC(n2cnc3c(Cl)ncnc32)O1 (centres undefined) | 113%
22 | Oc1ccc(/C=N/Nc2nnc(N/N=C/c3ccc(O)cc3O)c3ccccc23)c(O)c1 | -26.9% (active)
23 | CCc1ccc(/C=C/c2ccc(O)c3ncccc23)[n+](C)c1 | 7.81% (active)
24 | COc1ccc(OC)c(NC2=C(SCCc3ccccc3)C(=O)c3ccccc3C2=O)c1 | 80.4%
25 | CCN1/C(=C/C=C/c2n(-c3ccccc3)c3ccc(-c4nc5ccccc5s4)cc3[n+]2CC)N(c2ccccc2)c2ccc(-c3nc4ccccc4s3)cc21 | 16.5%
26 | COC(=O)c1[nH]cnc1/N=N/N(C)CCO | 85.8%
27 | O=C1CC(c2ccc(Cl)cc2)c2ncn(-c3cccc(Cl)c3)c2N1 (centres undefined) | 44.4%
28 | COC(=O)CC[C@@H](C)[C@H]1CC[C@H]2C3CC[C@@H]4C[C@@H]5CC[C@]4(C)[C@@]3(O5)[C@H](Br)[C@@H](Br)[C@]12C (some centres undefined) | 76%
29 | CC(=O)OCCC/C(=C\c1ccc2ccccc2c1)[N+](=O)[O-] | -26.1% (active)
30 | COc1cc(-c2cc(-c3ccc(Nc4ccnc5cc(Cl)ccc45)cc3)nc(N3CCOCC3)n2)cc(OC)c1OC | 19.6%
31 | CCOC(=O)Sc1ncnc2nc[nH]c12 | 4.03% (active)
32 | COc1cc2c3c(c1)nc(C)n3CCC2 | 98.4%
33 | CCCCCCCC(=O)SCC/C=C/[C@@H]1CC(=O)NCc2cccc(n2)C2=N[C@@](C)(CS2)C(=O)N[C@@H](C(C)C)C(=O)N1 | 17.5%
34 | COc1ccc2c(CCc3ccc(Cl)cc3)c3[n+](cc2c1OC)CCc1cc2c(cc1-3)OCO2 | 72.6%
35 | CC(=O)C(C(C)=O)C(c1ccccc1)C(C(C)=O)C(C)=O | 104%
36 | Cc1ccc(NC(=O)NC(=O)CSc2nc3ccccc3nc2C)cc1 | 74.3%
37 | Cc1cc(N(CCNc2ccnc3cc(Cl)ccc23)Cc2ccc3c(c2)OCO3)nc(N2CCCC2)n1 | -17.7% (active)
38 | O=C(Nc1ccc(C2=NCCCN2)cc1)c1ccc(C(=O)Nc2ccc(C3=NCCCN3)cc2)nc1 | 85.8%
39 | COC(=O)C1=C(C(=O)OC)C23C=C(C)C1C2=C(C)C1(CC1)[C@@](C)(O)C3=O (some centres undefined) | 73.6%

Reference: PubChem BioAssay (NCI)
